Drawing on the supplement of paper PMC6555819, this text covers PBM binding z-score for 40 sequences.

The assay deals with VDR:RXRa (NR concentration 270 nM, RXRa partner concentration 90 nM). The assay can be described thus: PBM binding z-score (relative to random genomic background probes); higher = stronger binding; sequences stand for … in GC…GCGATTGACAGCGTAGAATGAAGG
On the procedure: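 Protein-binding microarray (Agilent 4x180K custom design, double-stranded 60-nt probes: 5' GC cap, 34-nt variable region, 24-nt constant primer region; full probe sequence given). Purified or IVT nuclear receptor:RXRα heterodimers (3:1 NR:RXRα, mostly 270:90 nM) or homodimers were incubated for 1 h in PBS with 2% milk and no ligand, then detected with Alexa488 antibodies. Fluorescence from o1-orientation probes (~5 replicates averaged) was converted to z-scores against 500 random hg19 background probes. Variable regions are seed direct-repeat (DR0–DR5) sites, all their single-nucleotide variants and half-site ablations.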
On to CAAACTAGGTCACGAAAGGTCTAAGTCGAATGAC, for which the PBM binding z-score was 3.75.

As for ATATTTAGGTTACATCCGGGTCATTCAGGCTATG, the PBM binding z-score came to 4.13.

Consider TCTAGTTAGTCACGGAGGTCACACACGACGGGTA, for which the PBM binding z-score came out at 4.24.

As for CTACCAAGGTGAATAAGGTCGTTGATTACTATTC, the PBM binding z-score is 5.52.

For the sequence CCTTACGGGTCACTCCCGGTTATAGCATCGGAGT, the PBM binding z-score was 3.03.

Take CCGACTGGGGCATAAGGTTACCATCAGCCAGCCC: the PBM binding z-score is -0.0341.

TCTAGTTGGTCACAGAGGTCACACACGACGGGTA returned a PBM binding z-score of 6.44.

On to TCAGACAGGTGAAGGTAACTGAGGTACGCAGTCG, for which the PBM binding z-score worked out at 0.737.

AGAATCAGGTTACCAAAGATCAGGGAAACGCTTG returned a PBM binding z-score of -0.0357.

As for CATTACGGGTCAAGGTTATAGCACGGGTGGTACG, the PBM binding z-score was 3.96.

TAGCCTACGTCATGCGGGCCAGTATAGTGTCGGC: the PBM binding z-score was -0.879.

Consider TCTCGGAGGACACGAAAGGTCAGATCTCGACATC, for which the PBM binding z-score turned out to be 3.38.

For the sequence GTACCAAGGCGAATAGGTCGTTGATGAGTAGGCG, the PBM binding z-score was -0.145.

The sequence CCTAGTTGGTCAGCAGGTCACACACCGGATATGA returned a PBM binding z-score of 2.32.

CGTACTGGGCCAAAAAGGTCATTGATGCCGATAA came in with a PBM binding z-score of 5.04.

ATCGAAAGGTCGACGAGGTGAGGATACACCGTTT came in with a PBM binding z-score of 5.19.

On to AGAATGAGGTTATACGTAGATCAGGCAAGAAAGT, for which the PBM binding z-score came to 1.46.

For the sequence CCGACTTGGGCATAAGGTTACCATAAGCCAGCCC, the PBM binding z-score is -0.311.

As for GTACCAAGGTGAATTGGTCGTTGATGAGTAGGCG, the PBM binding z-score was -0.409.

For AATCAAAGTTCATCTAGGTAACGTAAGATATGCT, the PBM binding z-score came to 5.13.

Regarding TCATATAGGTAAATGTTAGGTGAAAGTCCGATCT, the PBM binding z-score is 1.23.

Regarding TGAGTGAGGTTAAAGATCAGGGAACGTGGCGTCG, the PBM binding z-score was determined as 1.66.

As for CGTCCAAGGTCAATGCTAGGTCAGTGCAAGCATT, the PBM binding z-score is 4.95.

Take CCGACTGGGGCAAAGGTTACCGTACTCAGTACGA: the PBM binding z-score amounted to 1.39.

With TGTCAAAGTTCAAAGGTAACGTTAGTATCCACAC, the PBM binding z-score is 4.9.

As for AGAACGAGGGCAATGAGTTGATAGCCCGGGTGGC, the PBM binding z-score was determined as 4.73.

For the sequence TCTAACAGGCCAGAGGGTCACTCAAGAGGTACGG, the PBM binding z-score was determined as 1.76.

The sequence TAGCCTAGGTCATGGGCCAGTCTACCACGCGAAC registered a PBM binding z-score of 1.82.

TCATCTAGGTAAAGGTGAAAGTCGAACGATATGA displayed a PBM binding z-score of 0.95.

Consider TAGCCTAGGTCATGGGACAGTATACCACGCGAAC, for which the PBM binding z-score amounted to 2.17.

TCGAGTAGGTTACCAATTGGGCATTCAGCTTTCT yielded a PBM binding z-score of -0.197.

Regarding GCAGACAGGTGAAACGCAGGTAAATCAGGGTGGC, the PBM binding z-score is -0.374.

In turn, ACTATTAGTTGACTTAGGGTAACCGATACGACGC had a PBM binding z-score of 0.225.

In turn, CCTGCCAGGTCATGGTCAGCTAATCTACAGTATG yielded a PBM binding z-score of 2.65.

In the case of AATACAGCGTCATCGTAGGCCAGAGTACGCACAG, the PBM binding z-score is -0.373.

ACTCGCAGGCCAAGGGTCACTCAAGATTAGTCCG yielded a PBM binding z-score of 2.89.

As for CCCACTGGGCCAAAGGTCATTGATTCCAATGCTC, the PBM binding z-score is 4.73.

TCTCGGAGGACCCGAAGGTCAGAGCTTTCCAGAG gave a PBM binding z-score of 0.636.

In the case of GCTAGCAGGCAATTTGGGTCACTCAATGACGGGC, the PBM binding z-score is 0.222.

For AGTCTAAGTTCATCTAGGTAACGTAAGATATGCT, the PBM binding z-score turned out to be 4.65.
